Here are results for 173 sequences from paper PMC6212790, “How bacterial xenogeneic silencer rok distinguishes foreign from self DNA in its resident genome”.

Whole data set: some 33,000 sequences, median “e-score” near -0.037, cut for the highest 2% near 0.34. The sample holds the highest values, similar sequences and a random draw of the others, so the mix is not that of the screen.

This experiment has as its target T1, GST-Rok (full length) (Bacillus subtilis subsp. subtilis str. …, UniProt O34857 1-191).
T1 sequence: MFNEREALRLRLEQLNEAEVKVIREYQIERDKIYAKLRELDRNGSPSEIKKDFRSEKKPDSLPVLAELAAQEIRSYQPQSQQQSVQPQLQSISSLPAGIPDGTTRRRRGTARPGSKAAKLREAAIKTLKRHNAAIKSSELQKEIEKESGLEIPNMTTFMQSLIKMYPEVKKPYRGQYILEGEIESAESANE
Briefly: protein binding microarray; Rok is a gene silencer of Bacillus subtilis; high values mean tight binding. The conditions noted are these: protein: recombinant; tags: GST (pTH5325, pDEST15-Magic modified); dsDNA, one strand shown. The procedure, abridged:
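Every oligonucleotide joins a 25-mer constant primer to a 35-mer variable part drawn from a de Bruijn sequence of order 10, so each non-palindromic 8-mer appears at least 32 times and each palindromic 8-mer 16 times. The preference for every 8-mer is reported as a unitless, rank-based enrichment score (E-score). This score spans 0.5 for the most favored 8-mer to −0.5 for the most disfavored.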
For the sequence ACCCGCAG, the binding signal was -0.2 E-score.

Take CTGGAAAG: the binding signal was -0.166 E-score.

Take GCTAGAAA: the binding signal was found to be 0.37 E-score.

Regarding AACGACCG, the binding signal stood at -0.0771 E-score.

In the case of AATCGATA, the binding signal is 0.281 E-score.

Regarding CTGATAAG, the binding signal was 0.0753 E-score.

Regarding CGTACTTA, the binding signal was 0.264 E-score.

As for AAATACAG, the binding signal was determined as 0.264 E-score.

In the case of CTACTACA, the binding signal turned out to be 0.339 E-score.

As to AACTTTGA, the binding signal was found to be -0.0517 E-score.

In the case of AGTACGCC, the binding signal is -0.149 E-score.

As to GGATAGAA, the binding signal came to 0.171 E-score.

For ACGTCAAG, the binding signal was 0.0301 E-score.

In the case of TAGGTAGA, the binding signal stood at 0.361 E-score.

For CTTGCGGC, the binding signal is -0.19 E-score.

ATTTACTG: the binding signal turned out to be 0.287 E-score.

On to ACTACCAA, for which the binding signal worked out at 0.305 E-score.

For the sequence AGAGTGGA, the binding signal was -0.109 E-score.

For AGTTGTGC, the binding signal turned out to be 0.157 E-score.

For AAAAATAT, the binding signal came to 0.319 E-score.

Turning to AGTACTAT, the binding signal turned out to be 0.388 E-score.

For the sequence AAGTCTGA, the binding signal stood at -0.121 E-score.

For the sequence ATGAGGCG, the binding signal is -0.173 E-score.

Consider CGAATCTC, for which the binding signal is -0.0708 E-score.

For GAAATGTA, the binding signal is 0.351 E-score.

On to ACGGTCTG, for which the binding signal is -0.0535 E-score.

Turning to AGAACTAC, the binding signal turned out to be 0.327 E-score.

For AACAAATA, the binding signal worked out at 0.295 E-score.

On to TACACATA, for which the binding signal turned out to be 0.315 E-score.

Consider TCTACTCA, for which the binding signal stood at 0.206 E-score.

CATCGACA: the binding signal stood at 0.0503 E-score.

As for AGAAACTC, the binding signal was found to be 0.158 E-score.

Take ACATCATC: the binding signal was -0.0524 E-score.

For AAATACAC, the binding signal was 0.216 E-score.

ATTGGCTC: the binding signal amounted to -0.0706 E-score.

On to ATTCACCC, for which the binding signal stood at 0.0731 E-score.

With AGATGAAC, the binding signal was 0.165 E-score.

On to GTAGGAAC, for which the binding signal stood at 0.0415 E-score.

On to TACCTAAA, for which the binding signal amounted to 0.37 E-score.

Take CGAAGCAA: the binding signal was found to be -0.114 E-score.

GCTACTAA: the binding signal turned out to be 0.199 E-score.

Consider CTTATTTA, for which the binding signal is 0.148 E-score.

Consider ATGTAAAT, for which the binding signal was 0.376 E-score.

GACCCAGA: the binding signal came to -0.174 E-score.

For the sequence AACATGTA, the binding signal is 0.285 E-score.

Consider CATATAGA, for which the binding signal was 0.133 E-score.

With ACAGCGAT, the binding signal worked out at -0.0187 E-score.

For TAACTACA, the binding signal worked out at 0.441 E-score.

In the case of TCGGTGAA, the binding signal is -0.0505 E-score.

Consider ACTAATAG, for which the binding signal stood at 0.227 E-score.

As for ATGTAGTA, the binding signal worked out at 0.403 E-score.

In the case of ATGAATCC, the binding signal was 0.0418 E-score.

AGTTACTG: the binding signal was 0.207 E-score.

As for ATGATAGA, the binding signal is 0.342 E-score.

With AGACGCAA, the binding signal was found to be -0.089 E-score.

ACTAATCA: the binding signal was 0.154 E-score.

For the sequence ATTAAGAC, the binding signal is -0.0587 E-score.

As to AATATAGG, the binding signal was 0.23 E-score.

Regarding GCCGCTCA, the binding signal was -0.181 E-score.

Consider AGTTTCTC, for which the binding signal stood at 0.274 E-score.

On to CACTAGTG, for which the binding signal came out at 0.0643 E-score.

As to ACCTATTG, the binding signal is 0.182 E-score.

GTTACTAA: the binding signal is 0.283 E-score.

On to GCAAACCA, for which the binding signal was found to be -0.161 E-score.

On to GACAAACA, for which the binding signal turned out to be 0.0661 E-score.

Turning to GAGTGAAA, the binding signal worked out at -0.103 E-score.

As to CAATACGA, the binding signal came out at 0.00373 E-score.

Consider CACTGCTA, for which the binding signal worked out at 0.106 E-score.

Turning to CGCTGTGA, the binding signal turned out to be -0.0511 E-score.

Regarding CAATTATG, the binding signal is 0.175 E-score.

As to AGTGATTG, the binding signal was -0.118 E-score.

For AATGTACT, the binding signal was 0.303 E-score.

Consider GAATCTAA, for which the binding signal was 0.201 E-score.

AATAGAAC: the binding signal turned out to be 0.0621 E-score.

In the case of CGTAGTTA, the binding signal was found to be 0.127 E-score.

Turning to CAGGAGAA, the binding signal worked out at -0.111 E-score.

Regarding TAGTAGAA, the binding signal amounted to 0.439 E-score.

Consider TACTACTA, for which the binding signal was 0.428 E-score.

Regarding CCCTACTA, the binding signal was -0.0153 E-score.

In the case of ATAATACC, the binding signal came to 0.174 E-score.

Regarding TATAAATA, the binding signal came out at 0.397 E-score.

Regarding CGCTACTA, the binding signal was 0.28 E-score.

In the case of GCAAATCA, the binding signal was 0.0652 E-score.

AGTAGCTG: the binding signal is 0.204 E-score.

As for AATAATAC, the binding signal was 0.332 E-score.

CACCAGTA: the binding signal stood at -0.00869 E-score.

Regarding AAATATCA, the binding signal came to 0.271 E-score.

In the case of GAATATTC, the binding signal was found to be 0.417 E-score.

Regarding CCAAACCA, the binding signal came out at -0.0489 E-score.

Take AATAAATC: the binding signal stood at 0.233 E-score.

Regarding AGAGACCT, the binding signal is -0.154 E-score.

GTTATACA: the binding signal is 0.213 E-score.

As for CATATATA, the binding signal was 0.38 E-score.

For the sequence ACCTACCA, the binding signal was found to be 0.248 E-score.

For ACTATAAA, the binding signal was determined as 0.341 E-score.

For TGTTGTAA, the binding signal was 0.142 E-score.

Take CGTGACAA: the binding signal came out at -0.11 E-score.

For GAATATTA, the binding signal amounted to 0.0406 E-score.

Regarding ACATTAAT, the binding signal came to 0.245 E-score.

In the case of AATATTGG, the binding signal is 0.103 E-score.

Take CATTACCA: the binding signal amounted to 0.14 E-score.

For the sequence CCGCACCA, the binding signal is -0.082 E-score.

With ATGTACCC, the binding signal was determined as 0.0665 E-score.

As to ATATATAC, the binding signal stood at 0.396 E-score.

As for TACTAATA, the binding signal came out at 0.346 E-score.

Regarding AACCGCCC, the binding signal was -0.131 E-score.

On to GATATGTA, for which the binding signal worked out at 0.296 E-score.

Regarding ATCTATCA, the binding signal was determined as 0.409 E-score.

As to ATATTGTA, the binding signal amounted to 0.375 E-score.

Take ATAGAATC: the binding signal was 0.254 E-score.

Consider AACGTAGA, for which the binding signal is 0.17 E-score.

Turning to GAGTACCA, the binding signal was -0.0678 E-score.

Take CTCATCCA: the binding signal turned out to be 0.013 E-score.

Regarding GATAGATA, the binding signal stood at 0.368 E-score.

On to GACTACTC, for which the binding signal was 0.132 E-score.

As to CACGTTGA, the binding signal is 0.088 E-score.

For the sequence GATAGATC, the binding signal was 0.273 E-score.

As to ATAGCTAT, the binding signal came to 0.373 E-score.

Consider GATCGAAA, for which the binding signal is -0.0281 E-score.

For AGAAAATA, the binding signal is 0.328 E-score.

Consider ACGCAAAC, for which the binding signal turned out to be 0.106 E-score.

Regarding AATATTGT, the binding signal came out at 0.34 E-score.

In the case of AGAATCTA, the binding signal came to 0.337 E-score.

As for GACTGATA, the binding signal was 0.238 E-score.

For the sequence ACACTACG, the binding signal amounted to -0.0357 E-score.

Take CAATAACG: the binding signal turned out to be 0.0291 E-score.

For the sequence AGACCAAT, the binding signal was -0.0485 E-score.

For AATTACCC, the binding signal was 0.215 E-score.

With CGCCGACG, the binding signal was -0.0281 E-score.

For GATCTAAC, the binding signal is 0.12 E-score.

Turning to AGGCAACG, the binding signal worked out at -0.102 E-score.

In the case of AGACTACG, the binding signal amounted to -0.152 E-score.

With TACATACA, the binding signal came to 0.341 E-score.

AGTAAATG: the binding signal is 0.19 E-score.

As for TCGATTAA, the binding signal is 0.142 E-score.

Regarding ACTATCTA, the binding signal was 0.397 E-score.

For the sequence GCCTGTAC, the binding signal is -0.0711 E-score.

For GAAACTAC, the binding signal is 0.469 E-score.

For AAAACTAT, the binding signal was found to be 0.433 E-score.

For the sequence GGTAAATA, the binding signal stood at 0.299 E-score.

In the case of TCTATCAA, the binding signal was 0.212 E-score.

With AGTAGCTA, the binding signal is 0.386 E-score.

Turning to GGTAATAA, the binding signal amounted to 0.313 E-score.

Consider CAATATTC, for which the binding signal stood at 0.21 E-score.

For the sequence ACATAACC, the binding signal came to 0.0404 E-score.

As to TCGTTCAA, the binding signal worked out at 0.0056 E-score.

Consider CTGTCTAA, for which the binding signal turned out to be -0.0397 E-score.

For the sequence AAACTAGC, the binding signal was 0.362 E-score.

Turning to AAGCTAAG, the binding signal was -0.0658 E-score.

For AACTACAG, the binding signal amounted to 0.337 E-score.

For CTAAGGGA, the binding signal was -0.154 E-score.

On to AAACTAGT, for which the binding signal came to 0.459 E-score.

Consider GCATTTAA, for which the binding signal was 0.115 E-score.

Regarding CAAAACTA, the binding signal was found to be 0.383 E-score.

In the case of GCTTTTTA, the binding signal was found to be 0.157 E-score.

Take ATGGCTTA: the binding signal came to 0.0565 E-score.

As to AATACATG, the binding signal amounted to 0.108 E-score.

As to CCGATTTC, the binding signal turned out to be -0.187 E-score.

As to CTCTAGTA, the binding signal amounted to 0.119 E-score.

Consider ATATACAG, for which the binding signal came to 0.282 E-score.

Consider CATTAATC, for which the binding signal came to 0.219 E-score.

Regarding ATACTGTG, the binding signal is 0.0179 E-score.

Turning to ATACCTAT, the binding signal was 0.333 E-score.

For CACAAGTA, the binding signal amounted to 0.183 E-score.

Consider AGCTACAC, for which the binding signal was 0.191 E-score.

For the sequence GCTATCTA, the binding signal was 0.33 E-score.

For GTAGAAAA, the binding signal was determined as 0.387 E-score.

As for ATGATTGA, the binding signal is 0.0352 E-score.

Turning to ACATATGA, the binding signal was 0.069 E-score.

In the case of ATAGATAA, the binding signal came to 0.297 E-score.

In the case of AACTAATT, the binding signal came out at 0.32 E-score.

For GCAGTATA, the binding signal is 0.275 E-score.

As to ATAGAAGC, the binding signal is 0.307 E-score.
